In PubChem BioAssay (NCATS):
Inconclusive results are not listed. The source made the active and inactive calls. Calls come from the whole dose curve; as a rule, active = well fitted curve in the direction sought with a large enough effect; inconclusive = small, poorly fitted or top-dose-only effect, or another doubt; inactive = no such curve, though single readings can be large; an effect the other way counts as inactive or inconclusive.

Key:
[1] = NS1 protein of Zika virus - qHTS assay to identify small molecule inhibitors in human HEK 293 cells (AID 1347053);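 note: series mostly up to about 46 µM; plate controls were infected untreated cells for no effect and uninfected cells for full effect; nearly all actives have a fitted effect of over 55% in size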
In short: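 Readout was TR-FRET using paired anti-NS1 antibodies after 24 h infection of HEK 293 cells with ZIKV MR766 (MOI = 0.5). Compound preceded virus by 1 h; reduced signal reflects lower NS1 expression.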

[2] = qHTS of pediatric cancer cell lines to identify multiple opportunities for drug repurposing: Primary screen for TC32 cells (AID 1347089); note: % is set by controls: 0 for no effect and ±100 for the full control effect; nearly all actives have a fitted effect of over 60% in size
In short: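 Luminescent ATP read-out (CellTiter-Glo) of metabolically active TC32 cells after 48 h exposure. Concentration-response curves came from 11-point (MIPE, 0.78 nM–46 µM) or 8-point (NPC, 0.59 nM–46 µM) primary titrations; follow-up used 11 points.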

[3] = qHTS of pediatric cancer cell lines to identify multiple opportunities for drug repurposing: Primary screen for DAOY cells (AID 1347090);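 note: series mostly up to about 46 µM; plate controls were DMSO for no effect and bortezomib for full effect; nearly all actives have a fitted effect of over 55% in size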
In short: (§1)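 Cell viability, CellTiter-Glo luminescence; 500-1,000 cells/well, 8- or 11-point titration, 48 h compound exposure at 37 degrees C, 5% CO2. Controls: DMSO neutral, bortezomib 2.3 µM final as positive.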

[4] = qHTS of pediatric cancer cell lines to identify multiple opportunities for drug repurposing: Primary screen for SJ-GBM2 cells (AID 1347091);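 note: plate controls were DMSO neutral control for no effect and bortezomib for full effect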
In short: as §1

[5] = qHTS of pediatric cancer cell lines to identify multiple opportunities for drug repurposing: Primary screen for A673 cells (AID 1347092); note: % is set by controls: 0 for no effect and ±100 for the full control effect; nearly all actives have a fitted effect of over 45% in size
In short: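 Cell viability of A673 measured by CellTiter-Glo ATP luminescence after 48 hours compound exposure. Dilution series spanned 0.78 nM to 46 µM (MIPE, 11-point) or 0.59 nM to 46 µM (NPC, 8-point); bortezomib 2.3 uM positive control.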

[6] = qHTS of pediatric cancer cell lines to identify multiple opportunities for drug repurposing: Primary screen for BT-37 cells (AID 1347094);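 note: series mostly up to about 57 µM; plate controls were DMSO for no effect and bortezomib for full effect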
In short: (§2)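 CRCs from 8- or 11-point titrations (lowest final 0.59 nM NPC, 0.78 nM MIPE). Cell viability: CellTiter-Glo after 48 h incubation, 15 min room-temperature development, luminescence imaging.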

[7] = qHTS of pediatric cancer cell lines to identify multiple opportunities for drug repurposing: Primary screen for NB-EBc1 cells (AID 1347095);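 note: plate controls were DMSO neutral control for no effect and bortezomib for full effect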
In short: as §2

[8] = qHTS of pediatric cancer cell lines to identify multiple opportunities for drug repurposing: Primary screen for U-2 OS cells (AID 1347096);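 note: plate controls were DMSO wells for no effect and bortezomib positive control wells for full effect; nearly all actives have a fitted effect of over 50% in size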
In short: (§3)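 Cells (500-1,000/well) rested 5 h, then received compounds for 48 h; metabolically active cells were measured by CellTiter-Glo luminescence. Final concentrations spanned up to 46 µM (MIPE, 11-point) or 0.59 nM-46 µM (NPC, 8-point) in primary screens, 11-point in follow-ups.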

[9] = qHTS of pediatric cancer cell lines to identify multiple opportunities for drug repurposing: Primary screen for Saos-2 cells (AID 1347097); note: % is set by controls: 0 for no effect and ±100 for the full control effect; nearly all actives have a fitted effect of over 40% in size
In short: as §2

[10] = qHTS of pediatric cancer cell lines to identify multiple opportunities for drug repurposing: Primary screen for SK-N-SH cells (AID 1347098); note: % is set by controls: 0 for no effect and ±100 for the full control effect; nearly all actives have a fitted effect of over 65% in size
In short: as §3

[11] = qHTS of pediatric cancer cell lines to identify multiple opportunities for drug repurposing: Primary screen for NB1643 cells (AID 1347099);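 note: plate controls were DMSO neutral control for no effect and bortezomib positive control for full effect; nearly all actives have a fitted effect of over 50% in size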
In short: as §2

[12] = qHTS of pediatric cancer cell lines to identify multiple opportunities for drug repurposing: Primary screen for LAN-5 cells (AID 1347100);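 note: plate controls were DMSO neutral control for no effect and bortezomib positive control for full effect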
In short: as §3

[13] = qHTS of pediatric cancer cell lines to identify multiple opportunities for drug repurposing: Primary screen for SK-N-MC cells (AID 1347093);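 note: series mostly up to about 46 µM; plate controls were DMSO neutral control for no effect and bortezomib for full effect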
In short: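 Metabolically active cells were quantified by ATP-dependent luminescence (CellTiter-Glo, 15 min at room temperature) following 48 h treatment. Cells had been plated at 500-1,000 per well and settled for 5 h beforehand.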

[14] = qHTS of pediatric cancer cell lines to identify multiple opportunities for drug repurposing: Primary screen for BT-12 cells (AID 1347101); note: nearly all actives have a fitted effect of over 25% in size; note: potency is the fitted concentration of half-maximal effect;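 for activity change, negative = cytotoxic: plate controls were DMSO for no effect and bortezomib positive control for full effect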
In short: as §3

[15] = qHTS of pediatric cancer cell lines to identify multiple opportunities for drug repurposing: Primary screen for Rh18 cells (AID 1347102); note: % is set by controls: 0 for no effect and ±100 for the full control effect; nearly all actives have a fitted effect of over 65% in size
In short: as §3

[16] = qHTS of pediatric cancer cell lines to identify multiple opportunities for drug repurposing: Primary screen for OHS-50 cells (AID 1347103); note: nearly all actives have a fitted effect of over 40% in size; note: potency is the fitted concentration of half-maximal effect;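 for activity change, negative = cytotoxic: plate controls were DMSO neutral control for no effect and bortezomib positive control for full effect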
In short: as §3

OC(C#CCN1CCCC1)(c1ccccc1)c1ccccc1
inactive: Potency [1] | Potency [2] | Potency [3] | Potency [4] | Potency [5] | Potency [6] | Potency [7] | Potency [8] | Potency [9] | Potency [10] | Potency [11] | Potency [12]

N=C(N)N1CCc2ccccc2C1
inactive: activity change, negative = inhibition [1] -16.4% [at 4.81 µM] | activity change, negative = cytotoxic [2] 1.67% [at 4.81 µM] | activity change, negative = cytotoxic [3] -21.6% [at 4.84 µM] | activity change, negative = cytotoxic [4] 1.07% [at 4.84 µM] | activity change, negative = cytotoxic [5] -18% [at 4.84 µM] | activity change, negative = cytotoxic [13] -27.9% [at 4.84 µM] | activity change, negative = cytotoxic [7] 5.74% [at 4.84 µM] | activity change, negative = cytotoxic [8] -4.95% [at 4.84 µM] | activity change, negative = cytotoxic [10] -21.9% [at 6 µM] | activity change, negative = cytotoxic [11] -5.24% [at 4.84 µM] | activity change, negative = cytotoxic [12] -2.04% [at 4.84 µM] | activity change, negative = cytotoxic [14] -5.09% [at 6.03 µM] | activity change, negative = cytotoxic [15] 1.68% [at 4.84 µM]

O=C(O)CCC(=O)Nc1ccc(S(=O)(=O)Nc2nccs2)cc1
inactive: Potency [1] | Potency [2] | Potency [3] | Potency [4] | Potency [5] | Potency [7] | Potency [8] | Potency [9] | Potency [10] | Potency [11] | Potency [12] | Potency [15] | Potency [16]

CCN1CCCC(OC(=O)C(c2ccccc2)c2ccccc2)C1 (stereo unspecified)
inactive: Potency [1] | Potency [2] | Potency [3] | Potency [4] | Potency [5] | Potency [6] | Potency [7] | Potency [8] | Potency [9] | Potency [11] | Potency [12] | Potency [14] | Potency [15] | Potency [16]

CCN(CC)CCOC(=O)C(Cc1cccc2ccccc12)CC1CCCO1 (stereo unspecified)
inactive: Potency [1] | Potency [2] | Potency [3] | Potency [4] | Potency [5] | Potency [6] | Potency [7] | Potency [8] | Potency [10] | Potency [11] | Potency [12] | Potency [15]

Cc1cc(CC(=O)O)c(C)n1-c1ccc(Cl)cc1
inactive: Potency [1] | Potency [2] | Potency [3] | Potency [4] | Potency [5] | Potency [6] | Potency [7] | Potency [9] | Potency [10] | Potency [11] | Potency [14] | Potency [15] | Potency [16]

CO[C@H]1C=CO[C@@]2(C)Oc3c(C)c(O)c4c(O)c(c(/C=N/N5CCN(C)CC5)c(O)c4c3C2=O)NC(=O)/C(C)=C\C=C[C@H](C)[C@H](O)[C@@H](C)[C@@H](O)[C@@H](C)[C@H](OC(C)=O)[C@@H]1C
inactive: Potency [1] | Potency [2] | Potency [3] | Potency [4] | Potency [5] | Potency [6] | Potency [7] | Potency [11] | Potency [12] | Potency [16]

CCOC(=O)c1c(N)sc2c1CCN(Cc1ccccc1)C2
active: Potency [14] 17.4 µM | Potency [16] 17.4 µM
inactive: Potency [1] | Potency [2] | Potency [3] | Potency [4] | Potency [7] | Potency [8] | Potency [9] | Potency [11] | Potency [15]

C#C[C@]1(O)CC[C@H]2[C@@H]3[C@H](C)CC4=C(CCC(=O)C4)[C@H]3CC[C@@]21C
inactive: Potency [1] | Potency [2] | Potency [3] | Potency [4] | Potency [5] | Potency [7] | Potency [8] | Potency [9] | Potency [10] | Potency [11] | Potency [12] | Potency [15] | Potency [16]

CN1CCN(C2=Nc3cc(F)ccc3Cc3ccccc32)CC1
inactive: Potency [1] | Potency [2] | Potency [3] | Potency [4] | Potency [5] | Potency [7] | Potency [12]

Cc1cc(NS(=O)(=O)c2ccc(N)cc2)nc(C)n1
inactive: Potency [1] | Potency [2] | Potency [3] | Potency [4] | Potency [5] | Potency [6] | Potency [7] | Potency [8] | Potency [9] | Potency [10] | Potency [11] | Potency [12] | Potency [16]

C[C@@H](O)[C@H]1C(=O)N2C(C(=O)O)=C(S[C@@H]3CN[C@H](CNS(N)(=O)=O)C3)[C@H](C)[C@H]12
inactive: Potency [1] | Potency [2] | Potency [3] | Potency [4] | Potency [5] | Potency [6] | Potency [7] | Potency [8] | Potency [9] | Potency [12] | Potency [14] | Potency [16]

Cc1ccc(O)c([C@H](CCN(C(C)C)C(C)C)c2ccccc2)c1
inactive: Potency [1] | Potency [2] | Potency [3] | Potency [4] | Potency [5] | Potency [6] | Potency [8] | Potency [9] | Potency [12] | Potency [14] | Potency [15]

CC(C)[N+](C)(C)CC(O)COc1cccc2ccccc12 (stereo unspecified)
inactive: Potency [1] | Potency [2] | Potency [3] | Potency [4] | Potency [6] | Potency [7] | Potency [8] | Potency [9] | Potency [10] | Potency [11] | Potency [12] | Potency [15]
